IL-1B inflam inh – blocks inflammasome-driven IL-1 beta release. THP-1 LPS/ATP IL-1B secretion, AlphaLISA, 16 h; active compounds read low. activity change, % at 57.5 µM. 360,000 compounds, 4.7% hits. AID 743279; in the data active = activity change below about -50%; inconclusive = mostly about -30% to -49%; also: % is scaled to controls: 0 for no effect and ±100 for the full control effect
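THP-1 cells pretreated 1 hr with compounds (up to 57.5 uM final), then stimulated with LPS (250 ng/mL final) plus ATP (1.25 mM final); secreted IL-1B measured by AlphaLISA after 16 hr, decreased signal indicating inhibition.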
HT1080-NT tox – kills 2HG-producing HT-1080-NT fibrosarcoma cells; HT-1080-NT fibrosarcoma viability, CellTiter-Glo ATP luminescence, 48 h; Potency, µM (titrated, usually from 46.1 µM), for the others: at the highest dose activity, negative = less viability, most hits filed as cytotoxic; 360,000 compounds, 1.6% hits; AID 686970;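 also: NT is the 2HG producing partner of a matched IDH1 knockdown line; potency is read from the fitted curve at half-maximal effect; 0% = DMSO-treated cells and -100% = media-only wells without cells; nearly all actives have a fitted effect of over 55% in size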
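Luminescent CellTiter-Glo readout after 48 hours of compound exposure at 37 degrees C defined viability of HT-1080-NT cells. Activity was normalized to DMSO wells and cell-free media wells; concentration-response curves were fitted and assigned curve classes.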
HepG2 tox – HepG2 cytotoxicity, counter-screen for TGF-b inhibitors; Potency, µM (doses to about 46.1 µM), for the others: at the top dose activity change, negative = cytotoxicity, usual class: cytotoxic; HepG2 CAGA-GFP viability, ATP luminescence, 18 h; AID 588856; 410,000 compounds, 0.76% hits; also: potency is read from the fitted curve at half-maximal effect
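CellTiter-Glo luminescence gave cytotoxicity after 18 hours at 37 degrees C. The cells were HepG2 CAGA-GFP in 1% FBS DMEM, stimulated with 500 pg/mL TGF-beta after compound addition. %Activity was normalised to no-cell wells (complete cell-killing) and DMSO (no toxicity), and curves were fitted and classified.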
TGFb inhibitor – inhibitors of TGF-b signaling | HepG2 CAGA-GFP TGF-b/SMAD3 reporter, GFP fluorescence, 18 h; TGF-beta stimulated, 500 pg/mL final | Potency, µM (highest dose often 46.1 µM), without a hit: at the top dose activity, negative = inhibition, usual class: inhibitors | 410,000 compounds, 1.2% hits; also: potency is read from the fitted curve at half-maximal effect; % is scaled to controls: 0 for no effect and ±100 for the full control effect; nearly all actives have a fitted effect of over 65% in size
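HEPG2 CAGA-GFP reporter cells (1000/well, DMEM with 1% FBS) received compounds, then recombinant TGF-beta at 500 pg/mL final for 18 hours at 37 degrees C. Per-cell GFP summed per well was normalised to unstimulated and stimulated DMSO controls before curve fitting.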
HT1080 IDH1KD tx – HT-1080 IDH1 knockdown cell toxicity (counter line); HT-1080 IDH1 knockdown viability, ATP luminescence, 48 h; AID 686971; Potency, µM (top dose mostly 46.1 µM), for inactives: top-dose activity, negative = toxicity, most hits filed as cytotoxic; 360,000 compounds, 2% hits;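 also: potency is read from the fitted curve at half-maximal effect; 0% = DMSO wells and -100% = cell-free medium wells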
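IDH1KD HT-1080 cells, 750/well, RPMI + 5% FBS; compound pinned after 2 h settling; 48 h, 37 °C; CellTiter-Glo luminescence; % activity normalised to DMSO and no-cell wells; curves fitted, classed by r2 and efficacy.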
Giardia killer – Giardia lamblia killing; Giardia lamblia trophozoite viability; activity change, % at 7.66 µM, hits read low; 340,000 compounds, 0.15% hits; AID 540267; in the data active = activity change below about -80%; inconclusive = between about -30% and that limit;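 also: parasites exposed to compound for two days anaerobically before the ATP read; % is scaled to controls: 0 for no effect and ±100 for the full control effect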
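Each well holds 100 Giardia trophozoites and compound. After two days (48 hrs) at 37 deg C in anaerobic conditions, ATP is quantified by luminescence.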
The depositor's hits bear a star; ? = inconclusive; nt = no result shown; [ ] = remark or other dose. Hits are enriched below; roughly 6.5% of the tested compounds scored in any of these assays. Unless noted, calls follow the shape of the dose curve; as a rule, active = well fitted curve in the direction sought with a large enough effect; inconclusive = small, poorly fitted or top-dose-only effect, or another doubt; inactive = no such curve, though single readings can be large; an effect the other way counts as inactive or inconclusive.

SMILES | IL-1B inflam inh | HT1080-NT tox | HepG2 tox | TGFb inhibitor | HT1080 IDH1KD tx | Giardia killer
CC(=O)Nc1ccc(NC(=O)C2(c3cccs3)CCOCC2)cc1 | nt | nt | -0.1% | 0.0% | nt | nt
Clc1ccc(OCCOCCOc2cccc3cccnc23)c(Br)c1 | -3.2 | ? | 15.8µM* | ? | ? | -6.2
COc1ccccc1CNC(=O)COC(=O)Cc1c(F)cccc1Cl | -21.4 | 15.0% | -35.0% | -3.9% | 8.9% | -5.4
Cc1ccc(/C=C/c2onc(C)c2S(=O)(=O)N2CCC(C(=O)N3CCCCC3)CC2)cc1 | ? | -6.3% | -19.4% | -10.9% | -4.7% | 11.3
CC(C)(C)c1ccc(S(=O)(=O)Nc2ccc(C(O)(C(F)(F)F)C(F)(F)F)cc2)cc1 | -17.4 | 18.4µM* | 20µM* | 12.6µM* | 20.6µM* | nt
O=C(c1ccc(-c2cccc(C(F)(F)F)c2)o1)N1CCN(c2ccccc2)CC1 | -1.8 | 2.0% | 3.2% | -15.8% | 1.8% | -19.1
N#Cc1ccccc1COC(=O)c1ccc2c(c1)OCCO2 | -50.1* | 21.1% | -12.1% | -24.4% | 1.8% | -16.1
Cc1ccc(CNC(=O)C2CC(c3cc(C(F)(F)F)cc(C(F)(F)F)c3)=NO2)o1 (stereo unspecified) | 30.5 | ? | -18.0% | -25.5% | 23.1µM* | 0.3
COc1ccc(CC(=O)N/N=C(\C)c2cccc(NC(=O)C3CC3)c2)cc1 | -11.4 | 1.7% | -9.0% | -4.2% | 0.7% | 3.7
OCCN1CCN(c2nc(-c3ccccc3O)nc3ccccc23)CC1 | -82.3* | ? | -34.5% | ? | ? | 7.2
CCc1ccc(C(C(=O)NC2CCCC2)N(C(=O)/C=C/C(=O)Nc2cc(C)on2)c2ccccc2C)cc1 (stereo unspecified) | -63.2* | 4.0% | -6.5% | ? | 2.0% | -5.7
Cc1ccccc1NC(=O)/C=C/c1cccc(C(F)(F)F)c1 | -56.9* | -7.4% | -13.4% | 0.0% | 7.8% | 1.5
COc1cccc(OC)c1C(=O)Nc1c(C(=O)N2CCN(C)CC2)oc2ccccc12 | 12.8 | 4.2% | 11.4% | 15.3% | 0.4% | -0.1
CCC/C=C/c1ccc(CN2C(CC(C)C)C(=O)N(Cc3cn(Cc4ccco4)nn3)CCS2(=O)=O)cc1 (stereo unspecified) | -62.4* | ? | -88.1% | 15.8µM* | ? | nt
Cc1nn(-c2ccccc2)c(C)c1/C=N/Nc1nc2ccccc2[nH]1 | -88.2* | ? | -45.7% | ? | 18.4µM* | -15.6
CC(NC(=O)COC(=O)CN1C(=O)c2ccccc2C1=O)c1ccccc1 (stereo unspecified) | 1.4 | 2.0% | 4.3% | 2.4% | -0.4% | -11.1
O=C(c1ccc2c(c1)OCO2)N1CCCC(c2ccccc2)C1 (stereo unspecified) | -10.6 | 7.8% | 2.0% | -23.7% | -0.9% | -26.9
O=c1c2ccccc2sc2nc(CCl)nn12 | 13.4 | 6.51µM* | -53.8% | ? | 4.61µM* | 10.4
COc1ccc(C)cc1NS(=O)(=O)c1ccc(-c2cnc(C3CC3)o2)cc1 | 55.6 | ? | -2.1% | 3.55µM* | 0.0073µM* | -1.2
COc1ccc(NC(=O)c2ccc(-c3ccc([N+](=O)[O-])cc3)o2)cc1OC | -76.5* | 2.9% | -4.0% | -14.3% | 1.7% | -0.8
Cc1ccc(CNS(=O)(=O)c2c(C)nc3scc(C)n3c2=O)cc1 | -2.4 | 9.8% | 6.0% | ? | 10.0% | -22.7
COCCCNC(=O)C[C@@H]1C[C@@]2(C(=O)OC)CC(C)(C)CC=C2N(Cc2cccc3ccccc23)C1=O | 5.1 | -10.7% | nt | nt | -13.9% | nt
Cc1ccccc1OCC(=O)Nc1ccncc1 | 10.1 | -2.4% | -1.5% | -23.8% | -5.7% | -8.9
CCOC(=O)CNc1nc(C#N)nc(N2CCOCC2)n1 | -89.7* | -7.4% | -1.2% | -8.1% | -15.9% | -1.7
FC(F)(F)c1nc(-c2ccncc2)ncc1-c1nnnn1-c1ccccc1 | 22.3 | -0.2% | -37.5% | -2.4% | -5.9% | -0.7
SMILES | IL-1B inflam inh | HT1080-NT tox | HepG2 tox | TGFb inhibitor | HT1080 IDH1KD tx | Giardia killer
COCc1ccc(C(=O)N2CCCC(N(C)Cc3ccccc3)C2)s1 (stereo unspecified) | 0.8 | 0.3% | -14.2% | -8.8% | -7.2% | -8.5
COc1ccc(C(CCNCc2ccc(N(C)C)cc2)c2ccccc2)cc1 (stereo unspecified) | -101.1* | 18.4µM* | -185.9% | ? | ? | -15.3
O=C(Nc1cnc2ccccc2c1)N1CCCCC1 | -3.5 | 27.7% | -37.9% | 27.2% | 18.0% | -1.0
COc1ccc(Br)cc1C1C2C=CCCC2(C)C(=O)N1Cc1ccccc1 (stereo unspecified) | nt | nt | -29.0% | ? | nt | 22.0
O=S(=O)(c1ccccc1)N1N=C(c2ccc(Br)cc2)CC1c1ccco1 (stereo unspecified) | ? | -1.3% | -3.6% | -1.5% | -13.3% | -23.9
CN(c1ccccc1)C1CCCCC1NS(=O)(=O)c1ccc(Cl)cc1 (stereo unspecified) | 72.9 | -21.5% | -82.7% | 11.2µM* | ? | -1.5
CCN1CCN(c2ncc3c(n2)CC(c2ccc(OC)c(OC)c2)CC3=O)CC1 (stereo unspecified) | 11.7 | 11.2µM* | 2.7% | 14.7% | 12.6µM* | -5.0
COc1ccc(C(=O)c2sc(Nc3ccccc3)nc2N)cc1OC | -97.5* | ? | -13.0% | 12.6µM* | ? | -2.6
COc1ccc(C(=O)CC(=O)O)c2c1C=CC(C)(C)O2 | -5.5 | -0.9% | -21.4% | 4.1% | 1.6% | -13.7
CC1(Cc2cc(Cl)ccc2C(F)(F)F)C(=O)Nc2ccc(-c3ccc(F)c(Cl)c3)cc21 (stereo unspecified) | -28.2 | ? | -115.0% | ? | -9.0% | nt
N#Cc1cc2c(nc1SCc1cccnc1)CCCCC2 | -65.7* | -16.9% | -10.9% | -5.2% | -0.3%[9.24 µM] | -4.4
CC(/C=N/NC(=O)CSc1nc(C)cc(C)n1)=C\c1ccccc1 | -3.1 | 1.4% | -1.4% | 65.2% | -0.6% | 16.5
COc1ccc2[nH]c(O)c(N=O)c2c1 | -26.2 | 10.3% | 5.8% | -18.5% | 14.4% | 1.1
Fc1ccc(NC(=S)N2CCc3ccccc32)cc1 | 14.7 | 1.9% | -54.0% | -8.0% | 2.8% | 23.2
COc1c(Cl)cnn(-c2ccc(C)cc2)c1=O | -24.9 | 10.9% | 8.0% | -3.2% | -23.3% | -11.0
COc1ccc(NS(=O)(=O)c2cc(Br)cc3c2N(C(=O)C2CC2)CC3)cc1OC | nt | nt | -12.2% | 2.2% | nt | nt

Screening results (PubChem)
